PfHsp40 rescue – restores yeast growth despite PfHsp40 toxicity | growth rescue, % at 12.5 µM | 340,000 tested, 0.68% active | S. cerevisiae expressing PfHsp40, growth rescue, ATP luminescence; in the data active = growth rescue above about 28%, passing the limit was not always enough;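 also: yeast W303a lacking pdr1 and pdr3 grown in galactose medium; growth measured after three days at 30 °C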
PrP 5UTR inh – suppresses PrP 5' UTR mRNA reporter expression; cell-based PrP 5' UTR mRNA reporter, plate reader; inhibition, % (no concentration beside the values); 340,000 tested, 0.35% active; AID 488862; in the data active = inhibition above about 52%
MazF activator – MazEF (E. coli) toxin RNase activation. P0AE70. FAM/BHQ RNA-DNA oligo cleavage fluorescence, 5 h. activation, % at 20 µM. 350,000 tested, 0.32% active; in the data active = activation above about 50%
Target sequence (P0AE70 whole entry, looked up): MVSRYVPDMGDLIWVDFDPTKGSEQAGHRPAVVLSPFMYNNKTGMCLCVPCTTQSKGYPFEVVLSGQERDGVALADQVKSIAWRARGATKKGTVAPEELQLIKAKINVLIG
PrPC surface inh – reduces human prion protein on the cell surface | P04156 | cell surface PrPC, TR-FRET read-out | inhibition, % at 13.8 µM | 370,000 tested, 0.43% active; in the data active = inhibition above about 24%
BJeLR lethal – BJeLR cell viability loss; inhibition, % (no concentration beside the values); 300,000 tested, 0.17% active; BJeLR (HRASV12) viability, CellTiter-Glo ATP luminescence, 48 h; in the data active = inhibition above about 50%
DUSP3 inh – inhibitors of human VHR1 phosphatase (DUSP3); P51452; recombinant VHR phosphatase, pNPP absorbance; inhibition, % at 13.3 µM; 290,000 tested, 0.52% active; AID 1654; in the data active = inhibition above about 50%
Target sequence (P51452 whole entry, looked up): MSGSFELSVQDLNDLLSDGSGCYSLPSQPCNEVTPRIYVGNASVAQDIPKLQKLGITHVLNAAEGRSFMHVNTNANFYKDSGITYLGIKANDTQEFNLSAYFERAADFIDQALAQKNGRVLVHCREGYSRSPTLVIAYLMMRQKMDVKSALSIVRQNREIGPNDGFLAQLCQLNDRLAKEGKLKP
PrPC confirm – confirmation of inhibitors of cell surface human prion protein. inhibition, % at 13.8 µM. 1,500 tested, 65% active. AID 743200. shares compounds with PrPC surface inh. cell surface PrPC level, TR-FRET; in the data active = inhibition above about 25%
LD9 tox – kills or reduces viability of LD9 cells in PrPc counter-screen | AID 743201 | inhibition, % at 13.8 µM | shares compounds with PrPC surface inh | 1,500 tested, 29% active | LD9 cells cytotoxicity, luminescence viability; in the data active = inhibition above about 9.5%
Of the large screens only hits and unclear results are named; the others gave an inactive call (follow-up assays come after a bar, where shown). Most compounds without a hit are left out; they make up all but 2.1% or so of the library.

Fc1cccc(/C=N/Nc2nc3ccccc3[nH]2)c1	none (no result: PfHsp40 rescue, PrP 5UTR inh)
CCC(=O)NC(c1ccc(OC)cc1)c1cc(Cl)c2cccnc2c1O (configuration not stated)	none
CCN(Cc1ccc2c(c1)OCO2)C(=O)CSc1nc(C)nc2sc(C)c(C)c12	none (no result: BJeLR lethal, DUSP3 inh)
C=C1C(=O)O[C@@H]2[C@H]3O[C@]3(C)CC/C=C(\C)CC[C@@H]12	none (no result: BJeLR lethal, DUSP3 inh)
CC(C)(C)C(=O)NNC(=O)COc1ccc2ccccc2c1Br	PrPC surface inh 72.3 | PrPC confirm 70.9 | LD9 tox inactive
Cn1c(=O)cc(OCCCC(=O)Nc2cccc(Cl)c2)c2ccccc21	none (no result: PfHsp40 rescue, PrP 5UTR inh, MazF activator, BJeLR lethal, DUSP3 inh)
Cc1c(C(=O)c2ccccc2C(=O)O)sc2ccccc12	PrPC surface inh 33.3 | PrPC confirm 54.3 | LD9 tox inactive
CCCNC(=O)CSc1nc(COc2ccccc2)nc2ccccc12	PrPC surface inh 29.2 | PrPC confirm 40.7 | LD9 tox inactive
Cc1ccn(-c2ccc([N+](=O)[O-])cc2)n1	none
N#Cc1c(SCC(=O)Nc2nncs2)sc2c(O)cc(=O)[nH]c12	PrPC surface inh 26.8 | PrPC confirm inactive | LD9 tox inactive
COc1cccc(/C=N/Nc2ccc(S(=O)(=O)O)cc2)c1O	none
CC(C)(C)C(=O)c1cnc(Nc2ccccc2Cl)s1	PrPC surface inh 27.7 | PrPC confirm 36.1 | LD9 tox inactive
O=C(Nc1nc2ccccc2[nH]1)c1ccc(F)cc1	none
NC(=O)c1nn(-c2cccc(Cl)c2)c(=O)cc1O	PrPC surface inh 48.9 | PrPC confirm 48.7 | LD9 tox inactive
Cc1cc2cc(CNC(=O)C3CCCC3)ccc2n1C	PrPC surface inh 44.3 | PrPC confirm inactive | LD9 tox inactive
COc1ccc(NC(=O)c2cccc(Oc3ccccc3)c2)cn1	PrPC surface inh 26.0 | PrPC confirm inactive | LD9 tox inactive
NCc1csc(Nc2ccc(C(=O)c3ccccc3)cc2)n1	none (no result: PfHsp40 rescue, PrP 5UTR inh, MazF activator, BJeLR lethal, DUSP3 inh)
Cn1c(CNC(=O)C2CCCCC2)cc2cc(Cl)ccc21	PrPC surface inh 30.8 | PrPC confirm 35.0 | LD9 tox inactive
COc1ccc(CNC(=O)c2c(O)c3cc(OC)c(OC)cc3[nH]c2=O)cc1OC	none
Cn1c(CCNC(=O)C2CCCCC2)nc2cc([N+](=O)[O-])ccc21	none

Compound activity from PubChem BioAssay.
